The list is not random: actives were taken first. Their share in the collection is about 2.6%.
PHOSPHO1 block = PubChem AID 1565. recombinant PHOSPHO1, absorbance phosphatase assay. inhibition, % at 13.3 µM. hit rate 1.1% among 290,000; in the data active means inhibition above about 60%
ABCB6 inh MLPCN = ABCB6 transporter inhibitors, primary screen, K562-ABCB6 cells, flow cytometry, MLPCN library | K562-ABCB6 porphyrin accumulation, 1 h; hits give low values | fluorescence ratio to DMSO, % at 10 µM | hit rate 0.19% among 360,000;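 active means fluorescence ratio to DMSO below 75%, the collection mean minus 3 SD; inconclusive means too few cells collected in the well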;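 further: signal is porphyrin accumulated inside mitochondria; 100% equals median channel fluorescence of DMSO control wells; lower ratio means ABCB6 inhibition with less porphyrin fluorescence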
AI-2 QS modul = Vibrio harveyi AI-2 quorum sensing modulators, primary screen, JMH597 strain, luminescence/OD600 ratio | Vibrio harveyi JMH597 AI-2 luminescence/OD600 ratio, 9 h; hits give low values; strain lacks LuxN and CqsS sensors; 0 = neutral-control median | activity change, % at 7.5 µM | hit rate 0.4% among 300,000; in the data active means activity change below about -75%, passing the limit was not always enough; inconclusive means no clear call, values can overlap the other calls;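 further: luminescence divided by OD600 gain over 9 h not by final OD600 alone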
eIF4H inh = human eIF4H binding inhibitors, primary screen, translation initiation inhibitor project, biochemical, uHTS, fluorescence polarization; Eukaryotic translation initiation factor 4H (Homo sapiens), Q15056; eIF4H fluorescence polarization binding assay; inhibition, % at 35 µM; hit rate 0.94% among 290,000;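 further: calls also rest on retests at 20 µM and on dose response follow-up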
PABP1 MLLE inh = inhibitors of PABP1 MLLE–PAM2 peptide binding, primary screen, biochemical, fluorescence polarization, FITC-PAM2, GST-MLLE | Polyadenylate-binding protein 1 (Homo sapiens), P11940 | inhibition, % at 20 µM | hit rate 0.36% among 360,000; in the data active means inhibition above about 35%, passing the limit was not always enough;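 further: plate controls were DMSO wells with GST-MLLE for no effect and wells lacking GST-MLLE protein for full effect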
PABP FP inh = PABP poly(A) RNA binding inhibitors, primary screen, biochemical, fluorescence polarization, uHTS; calls only at 35 µM; hit rate 1% among 290,000; AID 2014, 2009;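 further: calls also rest on retests at 20 µM and on dose response follow-up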
An asterisk follows results filed as active; i = inactive; ? = inconclusive; . = no result given; + = active, no number. Unless noted, how the calls were made is not given here.

SMILES	PHOSPHO1 block	ABCB6 inh MLPCN	AI-2 QS modul	eIF4H inh	PABP1 MLLE inh	PABP FP inh
O=C(CN1CCN(Cc2ccccc2)CC1)N/N=C\C=C/c1ccco1	12	99	15	?	-9	+
CC1(C(=O)NS(=O)(=O)c2ccc(F)cc2F)CCN1C(=O)C1(c2ccc(Cl)cc2)CC1 (stereo not given)	.	101	.	.	1	.
CCc1nc2ccc(C(=O)NCCOc3ccc(OC)cc3)cn2c1N(C)CCCc1ccccc1	.	97	.	.	5	.
O=C1CCCCC1Sc1nnc(Cc2cccs2)n1CCc1ccccc1 (stereo not given)	71*	92	.	3	-53	i
CC1(c2ccc3c(c2)OCCO3)NC(=O)N(CC(=O)c2ccc[nH]2)C1=O (stereo not given)	.	95	.	.	-7	.
Cc1ccc(NS(=O)(=O)c2ccc3c(c2)NC(=O)CCS3)c(Br)c1	65*	102	13	1	-17	i
CCCS(=O)(=O)NC(=O)C1(C)CCN(C(=O)c2ccccc2F)C1 (stereo not given)	.	103	.	.	-2	.
CC1CC(C)CN(C(=O)CCc2ccccc2)C1 (stereo not given)	47	91	5	+	1	i
CCc1nnc(NC(=O)CCC(=O)N2CCN(CCc3ccccc3)CC2)s1	2	90	16	3	6	i
CCCn1nc(C(=O)Nc2ccc(S(=O)(=O)Nc3nccs3)cc2)c2ccccc2c1=O	-1	99	16	58*	-39	+
Cc1cc(C(=O)CSc2nnnn2C)c(C)n1-c1ccc2c(c1)OCCO2	43	97	12	13	-32	i
Cc1ccc([C@H]2C[C@H](O)[C@@H](n3cc(C4CC4)nn3)CN2Cc2cccs2)cc1	.	101	.	.	3	.
COC(=O)C1=C(C(=O)OC)C(c2cc(Br)ccc2O)c2sc(=O)[nH]c2S1 (stereo not given)	-7	105	.	0	44*	i
O=C(O)c1ccccc1-c1ccc(/C=c2\sc3nc4cc(Br)cnc4n3c2=O)o1	62*	108	95	77*	-125	+
Cc1ccc(-c2ccc(OCC(=O)N3CCOCC3)cc2)cc1	-32	99	19	-9	-6	i
O=C(c1cc(COc2ccc(F)cc2F)on1)N1CCCC(c2ccccc2)C1 (stereo not given)	60*	99	53	-5	-8	i
CCOC(=O)[C@]12CCC=C1N(Cc1ccco1)C(=O)[C@H](CC(=O)N1CCCC1)C2	.	102	.	.	.	.
CCc1nc2c(OCC(=O)c3ccc(Cl)cc3Cl)cccn2c1N(C)C(=O)c1cccs1	.	91	.	.	-3	.
CCN(CC)S(=O)(=O)c1cc(NC(=O)C(C)N2CCc3ccccc32)ccc1C (stereo not given)	20	115	25	+	-11	i
COc1ccc(-c2oc3c(c2-c2cnc(OC)nc2)C(O)CC3)cc1 (stereo not given)	.	101	.	.	.	.
O=C1NC(=O)C(c2ccccc2[N+](=O)[O-])=C1Nc1ccc(O)c(Cl)c1	15	93	37	67*	27	+
CCn1c(SCc2nc3cc(OC)c(OC)cc3c(=O)[nH]2)nc2ccccc21	60*	99	15	2	-16	i
Cc1c(C(=O)O)cccc1-c1ccc(/C=N/n2cnnc2)o1	31	96	-5	53*	-22	+
O=C1NC[C@H](CCCCN2CCN(CCC3CCCCC3)C(=O)C2=O)N(CCc2ccc(O)cc2)C1=O	.	94	.	.	.	.
CC(=O)c1cccc(NC(=O)C2Cc3c(-c4ccc(Cl)cc4)ccnc3O2)c1 (stereo not given)	.	96	.	.	-3	.
SMILES	PHOSPHO1 block	ABCB6 inh MLPCN	AI-2 QS modul	eIF4H inh	PABP1 MLLE inh	PABP FP inh
OC(c1ccccc1)c1nc(-c2ccc(F)c(Cl)c2)cs1 (stereo not given)	.	94	.	.	-1	.
CCN(CC)CCNS(=O)(=O)c1ccc(OC)c(Br)c1	93*	95	6	-13	-129	i
Cn1cccc1Cc1nnc(SCC(=O)N2CCOCC2)n1CCc1ccccc1	-9	96	13	-10	-75	i
COc1ccccc1N1CCN(C(=O)CSc2ncccc2-c2nc3ccccc3[nH]2)CC1	98*	115	-12	7	-48	i
C=CCn1c(SCc2nc3ccccc3[nH]2)nnc1-c1ccc(OC)cc1	91*	97	12	-10	-65	i
Clc1cccc(Cl)c1CSc1nnc(/C=C/c2ccccc2)o1	66*	90	11	-1	-12	i
COc1ccc(/C=C2/C(=O)N(CC3CCCO3)C(=S)N2C)c(OC)c1 (stereo not given)	1	97	20	-8	-11	i
O=C(/C=C/[C@H]1O[C@@H](n2cnc3c(NC(=O)c4ccccc4)ncnc32)[C@H](O)[C@@H]1O)NCc1ccco1	.	98	.	.	8	.
CC(C)(C)NC(=O)C1c2ccccc2OCC(=O)N1Cc1ccccn1 (stereo not given)	.	95	.	.	.	.
O=c1c2c3nc4ccccc4nc3n(/N=C/c3ccco3)c2ncn1CCC1=CCCCC1	-2	97	17	65*	7	i
CN1c2ccsc2C(O)=C(C(=S)Nc2ccc(F)c(Cl)c2)S1(=O)=O	92*	103	12	69	18	i
CCc1nnc(NC(=O)c2sc3nc4cc(C)ccc4cc3c2N)s1	99*	126	20	8	-15	i
O=C(CCN1C(=O)CC1c1ccco1)N1CCOCC1 (stereo not given)	.	92	.	.	2	.
COc1cccc(S(=O)(=O)N(C)C[C@@H]2OCc3cnnn3CCCC(=O)N([C@@H](C)CO)C[C@H]2C)c1	.	94	.	.	7	.
COC(=O)C1=C(C)N(Cc2ccccc2)C(=NCCCCO)N[C@H]1c1ccccc1	-52	.	12	28	.	+

Source: PubChem (several laboratories)
